# Measurements: PubChem BioAssay (EPA / NIEHS)
# Where “and” joins values, the source holds several entries; their conditions need not be identical. Equal values may be shown once. Calls of active or inactive are those of the source. How the source made its calls: active means hit-call score of the fitted dose curve at least 0.9, where 1 is the maximum; inconclusive means response in the unintended direction; inactive means score below 0.9.
# Tested on: DIO3 (gene 1735)
# Test: CCTE_GLTED_hDIO3: CCTE's human Deiodinase 3 (DIO3) Inhibition Assay, Great Lakes Toxicology and Ecology Division (GLTED) Lab (AID 2284055);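 on AC50: potency is for inhibition seen as loss of released iodide signal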
# Procedure, shortened: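 hDIO3 (adenovirus-expressed) + test chemical, 3 h incubation; free iodide quantified by Sandell-Kolthoff reaction, absorbance read-out. DMSO negative control, n=3.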
Structure (SMILES),AC50,outcome
CC(C)(C)CC(C)(C)c1ccc(O)cc1,82 µM (active),
O=C1C(Cl)=C(Cl)C(=O)c2ccccc21,11.3 µM (active),
Cl/C=C\C[N+]12CN3CN(CN(C3)C1)C2,100 µM (active),
CCC(C)(C)c1ccc(O)c(C(C)(C)CC)c1,18.9 µM (active),
Clc1ccc(COC(Cn2ccnc2)c2ccc(Cl)cc2Cl)cc1 (configuration not stated),,inactive
CC(C)(c1ccc(OCC2CO2)cc1)c1ccc(OCC2CO2)cc1 (configuration not stated),3.62 µM (active),
CCCCCCCCc1ccc(O)cc1,19.9 µM (active),
C=CC(=O)OCCCCCC(C)C,35.4 µM (active),
O=C(O)C(F)(F)C(F)(F)C(F)(F)C(F)(F)C(F)(F)C(F)(F)C(F)(F)C(F)(F)C(F)(F)C(F)(F)F,19.9 µM (active) and 25.1 µM (active),
O=C1C2(Cl)C3(Cl)C4(Cl)C(Cl)(Cl)C5(Cl)C3(Cl)C1(Cl)C5(Cl)C24Cl (configuration not stated),4.51 µM (active),
CC12CC1(C)C(=O)N(c1cc(Cl)cc(Cl)c1)C2=O (configuration not stated),,inactive
CC(C)(c1ccccc1)c1ccc(O)c(C(C)(C)c2ccccc2)c1,17.3 µM (active),
